Reference: article PMC4336329 (PLoS ONE, 2015)
Screen size: about 310,000 compounds; about 14,000 (4.5%) showed an effect of 50% or more. The effect is printed as a negative number. This excerpt belongs to a sample that is enriched for strong results.

Biological target: human ether-à-go-go-related gene (hERG) potassium channel (human, UniProt Q12809)
Assay: primary screen, population patch clamp on CHO cells stably expressing hERG; higher = less effect of the substance
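Note: peak tail current of the secondary pulse compared with the same well before compound.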

Sequence of human ether-à-go-go-related gene (hERG) potassium channel (Q12809 whole entry, looked up): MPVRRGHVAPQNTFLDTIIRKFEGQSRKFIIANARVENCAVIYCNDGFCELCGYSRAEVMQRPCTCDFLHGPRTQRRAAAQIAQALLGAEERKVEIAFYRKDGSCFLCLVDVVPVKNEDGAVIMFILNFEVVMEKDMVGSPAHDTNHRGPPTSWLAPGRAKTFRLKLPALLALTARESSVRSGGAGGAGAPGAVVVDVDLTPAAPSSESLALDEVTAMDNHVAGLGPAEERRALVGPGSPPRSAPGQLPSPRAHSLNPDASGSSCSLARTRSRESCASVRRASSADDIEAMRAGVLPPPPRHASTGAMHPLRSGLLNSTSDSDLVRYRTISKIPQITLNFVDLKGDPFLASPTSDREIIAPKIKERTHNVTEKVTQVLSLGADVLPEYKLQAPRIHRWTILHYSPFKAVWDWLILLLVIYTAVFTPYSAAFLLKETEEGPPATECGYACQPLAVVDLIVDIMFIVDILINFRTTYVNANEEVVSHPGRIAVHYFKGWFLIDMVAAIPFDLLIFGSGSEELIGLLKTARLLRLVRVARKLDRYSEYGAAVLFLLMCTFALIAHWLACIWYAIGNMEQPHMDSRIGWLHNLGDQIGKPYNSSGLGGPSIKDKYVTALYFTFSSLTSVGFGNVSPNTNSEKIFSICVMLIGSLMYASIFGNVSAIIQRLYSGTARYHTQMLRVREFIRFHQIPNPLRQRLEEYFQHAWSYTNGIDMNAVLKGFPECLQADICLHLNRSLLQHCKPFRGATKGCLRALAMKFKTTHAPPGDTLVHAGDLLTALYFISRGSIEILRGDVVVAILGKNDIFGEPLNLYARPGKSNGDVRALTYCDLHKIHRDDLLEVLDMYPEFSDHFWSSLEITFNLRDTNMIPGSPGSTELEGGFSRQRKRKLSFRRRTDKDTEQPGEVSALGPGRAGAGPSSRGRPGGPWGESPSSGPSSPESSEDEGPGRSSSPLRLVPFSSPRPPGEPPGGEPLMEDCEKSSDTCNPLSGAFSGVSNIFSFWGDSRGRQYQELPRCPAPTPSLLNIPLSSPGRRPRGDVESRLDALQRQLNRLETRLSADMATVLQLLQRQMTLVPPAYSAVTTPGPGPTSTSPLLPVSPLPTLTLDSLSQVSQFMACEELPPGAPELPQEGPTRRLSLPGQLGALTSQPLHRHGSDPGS

| Structure (SMILES) | hERG current change (%, negative = inhibition) at 10uM |
| --- | --- |
| COc1ccccc1CCNC(=O)CN1C(=O)NC2(CCCC2)C1=O | -9.26% |
| CCC(=O)c1ccc(N2CCN(C(=O)c3ccccc3F)CC2)c(F)c1 | -20.7% |
| CN(C)S(=O)(=O)c1cccc(NC(=O)COc2ccc3ccccc3c2)c1 | -7.08% |
| Cc1ccc(OC(C)C(=O)N2CC(=O)Nc3ccccc32)cc1 (stereo not drawn) | -67.7% |
| CC1=C(C(=O)OCc2ccccc2)C(c2ccccc2-c2ccccc2)NC(=O)N1CCCCCC(=O)O (stereo not drawn) | -63.1% |
| CN1CCN(c2ccc([N+](=O)[O-])cc2NC(=O)c2cccs2)CC1 | -55.2% |
| Cc1ccc2cc(CCNS(=O)(=O)c3ccc(F)cc3)c(=O)[nH]c2c1C | 10.9% |
| Clc1ccccc1/C=C/C=N/Nc1nc(N2CCOCC2)nc(N2CCOCC2)n1 | -58.4% |
| CCc1ccc(-c2nc(CN3CCC(C(=O)NCCc4ccc(OC)c(OC)c4)CC3)c(C)o2)cc1 | -76.2% |
| CCN1CCCC1CNc1ncnc2c1[nH]c1ccc(F)cc12 (stereo not drawn) | -76.6% |
| CCCNC(=O)C1(CC2CC(c3ccccc3)=NO2)CCN(C(=O)c2cc(OCC)c(OCC)c(OCC)c2)CC1 (stereo not drawn) | -34.6% |
| Cc1nc(NC(=O)CSc2cc(C)c3ccccc3n2)c(Cl)cc1Cl | 5.23% |
| CC(NC(=O)c1cccs1)C(c1cccs1)N1CCN(Cc2ccccc2)CC1 (stereo not drawn) | -72.7% |
| COc1ccc2c(c1)c(=O)cc(-c1ccccc1)n2C | 0.0751% |
| Cc1ccc(OCCCCCCN2CCNCC2)c(Br)c1.O=C(O)C(=O)O | -30.3% |
| O=C(CCSCc1cccc(Cl)c1)NCCc1ccc(Cl)cc1 | 4.09% |
| Cc1cc(C)n2cc(CSc3ccc(Cl)cc3)nc2n1 | -64.9% |
| COc1cc(NC(N)=S)c(OC)cc1Cl | 6.66% |
| COC(=O)c1ccc2c(=O)n(CCN3CCOCC3)c(SCC(=O)Nc3ccc(C)cc3)nc2c1 | -69.5% |
| CCCNc1nc(C)nc2c1cnn2CCc1ccccc1 | -12.8% |
| CCCCOc1cc(C(=O)OCCN(CC)CC)ccc1N.Cl | -53.6% |

| Structure (SMILES) | hERG current change (%, negative = inhibition) at 10uM |
| --- | --- |
| Oc1ccccc1N=N/C(=N/Nc1ccccc1O)c1ccccc1 | 8.83% |
| Cc1ccc(C(=O)N/C(=C/c2ccc(-c3ccc([N+](=O)[O-])cc3)o2)C(=O)NCCCN(C)C)cc1 | -73.7% |
| CCc1nc(N2CCN(C(=S)NCCCOC)CC2)c2c3c(sc2n1)CCCC3 | -9.32% |
| CC(=O)C12CCCCC1CC1C3CC(C)C4(O)CC(=O)CCC4(C)C3CCC12C (stereo not drawn) | 21.8% |
| CCOc1cc(C(=O)N2CCC(CC3CC(c4ccccc4)=NO3)(C(=O)NCc3ccc(OC)cc3)CC2)cc(OCC)c1OCC (stereo not drawn) | -8.88% |
| COc1ccc(CNC(=O)c2cccc(-c3ccc(C)c4ccccc34)n2)cc1 | -24% |
| O=C(NC1CCc2ccccc21)c1cc(COc2ccc(F)cc2F)on1 (stereo not drawn) | 16.5% |
| CCC(=O)N1CCc2cc(Br)cc(S(=O)(=O)N3CCCCCC3)c21 | -28.6% |
| Cc1ccc(-c2nnc(CSc3nnc(COc4ccccc4)n3-c3ccc(C)cc3)o2)cc1 | -7.47% |
| CC1=NOC(=O)/C1=C\c1ccc(-c2cccc(Cl)c2)o1 | 10.4% |
| O=C(Nc1ccccc1C(F)(F)F)C1CCN(C(=O)c2cccs2)CC1 | 10.5% |
| COc1cccc(CCN2C(=O)C(=O)N([C@@H](CNCc3ccccc3)Cc3ccccc3F)C[C@@H]2C(C)(C)C)c1 | -48.5% |
| C=CCn1c(SCc2cccc(F)c2)nc2cc(C(=O)N3CCC(C(N)=O)CC3)ccc2c1=O | -34.7% |
| CC(C)Cn1c(N)c(C(=O)COC(=O)c2cc(C(F)(F)F)nc3c(C(F)(F)F)cccc23)c(=O)n(C)c1=O | 7.27% |
| CNS(=O)(=O)c1ccc2c3c(cccc13)C(=O)N2 | 9.73% |
| CN1CCN(S(=O)(=O)c2cccc(C(=O)Nc3cc(C(N)=O)cc(C(N)=O)c3)c2)CC1 | 4.71% |
| COc1ccc(C(CNC(=O)CSc2ccccc2F)N2CCOCC2)cc1 (stereo not drawn) | 10.7% |
| CCCCCC(=O)Nc1ccc2oc(-c3cccnc3)nc2c1 | -6.74% |
| CN(c1ccccc1)S(=O)(=O)c1ccc(Cl)c(C(=O)NC2=NCCS2)c1 | 9.14% |
| CC(C)[C@H](NC(=O)c1cc2cc(Cl)ccc2n1C)C(=O)N[C@@H](C(=O)O)c1ccccc1 | 15.9% |
| O=C1CCC(C(=O)N2CCN(c3ccccc3Cl)CC2)CN1CC1CCCCC1 (stereo not drawn) | -72.2% |

| Structure (SMILES) | hERG current change (%, negative = inhibition) at 10uM |
| --- | --- |
| CSc1ccc(S(=O)(=O)NCc2ccccc2)cc1 | 13.1% |
| O=C(CN1CCCCCC1)Nc1ccccc1F.O=C(O)C(=O)O | 9.38% |
| Cc1ccc2nc(Cl)c3cc(C(=O)N(CCN(C)C)Cc4ccco4)sc3c2c1 | -39.8% |
| Cn1c(C(O)c2ccc3c(c2)OCO3)nc2ccccc21 (stereo not drawn) | 5.63% |
| CCOC(=O)c1c(NC(=O)CC2Nc3ccccc3NC2=O)sc(C)c1C (stereo not drawn) | 10.6% |
| CCS(=O)(=O)N1CCN(c2ccc([N+](=O)[O-])c(NCc3cccnc3)c2)CC1 | -49.1% |
| CCN(CC)S(=O)(=O)c1ccc(C(=O)NCc2nnc(SCC(=O)OC)n2C)cc1 | -1.87% |
| Cc1ccccc1N1CCN(Cc2cccc(C(=O)O)c2)CC1.Cl | 1.27% |
| CC(C)Cn1c(N)c(C=O)c(=O)n(C)c1=O | 26.4% |
| CC(=O)Cn1c(N2CCC(Cc3ccccc3)CC2)nc2c1c(=O)[nH]c(=O)n2C | 10.3% |
| COc1cc(NC(=O)CSc2nc(=O)n(CCN3CCOCC3)c3c2CCCC3)cc(OC)c1 | -23.3% |
| O=C(COc1ccc(-c2nnco2)cc1)NCc1ccccc1Cl | -6.27% |
| CC(C)Cn1c(N)c(C(=O)COC(=O)CN2C(=O)C3CC=CCC3C2=O)c(=O)n(C)c1=O (stereo not drawn) | -4.23% |
| COc1ccccc1N1CCN(CCc2ccccc2)CC1 | -59.4% |
| OCC1(CCOc2ccccc2)CCN(Cc2cn[nH]c2-c2ccccc2)CC1 | -74.4% |
| CCc1ccc(OCC(=O)Nc2nnc(-c3ccco3)s2)cc1 | 11.5% |
| O=C(CSc1ncnc2c1oc1ccccc12)Nc1cccc(C(F)(F)F)c1 | 11% |
| CCOC(=O)c1ccc(NC(=S)NC2CCCC2)cc1 | -7.86% |
| COc1cc(SC)ccc1C(=O)N1CCN(c2ccc(O)cc2)CC1 | -34.2% |
| Cc1ccc(SCn2nnc3ccccc3c2=O)c(C)c1 | -33.8% |
| Cn1c(-c2ccc(F)cc2)cnc1SCC(=O)N1CCCc2ccccc21 | -24.8% |

| Structure (SMILES) | hERG current change (%, negative = inhibition) at 10uM |
| --- | --- |
| Cc1ccccc1NCN1C(=O)C2C3C=CC(C3)C2C1=O (stereo not drawn) | 6.34% |
| CCCCOc1ccc(C(=O)N/C(=C/C=C/c2ccccc2)C(=O)NCCO)cc1 | -9.18% |
| Cc1cc(OCc2cc(C(=O)NCc3cc(C(C)C)no3)no2)cc(C)c1Cl | 9.79% |
| COc1ccc(CN2CCN(C(C)C(=O)N3CCc4ccccc43)CC2)cc1OC (stereo not drawn) | -74% |
| COc1ccccc1C(=O)C1CCCN(C(=O)c2cccc(Cn3cccn3)c2)C1 (stereo not drawn) | -13% |
| CCN1CCN(CCNC(=O)c2ccc3nc(-c4cccc(C)c4)c(-c4cccc(C)c4)nc3c2)CC1 | -73.9% |
| CCCCOc1ccc(C(=O)NCC(=O)NC2CCN(Cc3ccccc3)CC2)cc1 | -25.6% |
| Cc1ccc(Cl)cc1N1CCN(CC(=O)Nc2ccc3[nH]c(=O)[nH]c3c2)CC1 | 11.1% |
| Cc1ccc(C)c(S(=O)(=O)N2CCCC2CNC(=O)C(=O)NC2CC2)c1 (stereo not drawn) | -0.659% |
| CC(=O)c1ccc(NC(=O)C2CCCN2S(=O)(=O)c2ccc(F)cc2)cc1 (stereo not drawn) | -16.6% |
| O=C(NC(=S)NCC1CCCO1)c1ccc([N+](=O)[O-])cc1 (stereo not drawn) | -16.6% |
| Cn1c(=O)[nH]c(=O)c2c1nc(N1CCOCC1)n2CC(O)COc1ccccc1 (stereo not drawn) | 6.81% |
| COc1ccc2oc(=O)c(/C(C)=N/Nc3ccccc3)cc2c1 | -2.36% |
| CCCCC1=CC2=CC(=O)C(C)(OC(=O)CC)C(=O)C2=CN1c1ccccc1 (stereo not drawn) | 1.5% |
| O=C1CN(C(=O)c2ccc(Br)o2)C(c2ccccc2)c2cc(F)ccc2N1 (stereo not drawn) | -45.3% |
| Cc1nc(-c2ccccc2)sc1C1(C)CC(c2ccccc2F)=NO1 (stereo not drawn) | 1.13% |
| Cc1ccc(S(=O)(=O)N2CCCCC2)cc1NC(=O)COC(=O)CNC(=O)c1cc(Cl)cc([N+](=O)[O-])c1 | -51.4% |
| CSCCC1NC2(C(=O)Nc3ccc(Cl)cc32)[C@@H]2C(=O)N(C3CCCC3)C(=O)[C@H]12 (stereo partly drawn) | -8.3% |
| CCCCOc1cccc(C(=O)NC(=S)Nc2cccc(NC(=O)c3ccccc3Cl)c2)c1 | -8.49% |
| O=C(NP(=O)(N1CCOCC1)N1CCOCC1)C1=C(N2CCOCC2)/C(=C\c2ccccc2)CC1 | 18.1% |
| C=CCC1(Nc2ccccc2)CC(C)N(C)CC1C.O=C(O)C(=O)O (stereo not drawn) | -21.1% |
